# Assay outcomes from PubChem BioAssay.
# USP30 block = blocks human USP30 ubiquitin-rhodamine cleavage; Q70CQ3; inhibition, % at 25 µM; actives 5.3% (n = 47,000); purified USP30, Ub-rhodamine cleavage fluorescence
# USP17 inh = blocks human USP17 ubiquitin-rhodamine cleavage. A8MUK1. purified USP17, Ub-rhodamine cleavage fluorescence, 3 h. inhibition, % at 50 µM. actives 6.5% (n = 47,000). AID 1645855
# USP10 block = inhibitors of human USP10 deubiquitinase; inhibition, % at 20 µM; purified USP10, Ub-rhodamine fluorescence, 60 min; Q14694; AID 1645856; actives 1.1% (n = 47,000)
# USP28 block = human USP28 deubiquitinase inhibition; AID 1645857; inhibition, % at 25 µM; purified USP28, Ub-rhodamine cleavage fluorescence, 30 min; Q96RU2; actives 3% (n = 47,000)
# USP8 block = blocks human USP8 ubiquitin-rhodamine cleavage | P40818 | purified USP8, Ub-rhodamine cleavage fluorescence, 30 min | inhibition, % at 20 µM | actives 4.2% (n = 47,000) | AID 1645853
# * hit, by the source's call; i = inactive; / = no result shown. Rows were chosen to be rich in hits. Some 14% of all compounds tested hit in one or more screens of this group. Cut-off read from the data, not from the text of the source: active = inhibition above about 30%; inactive = the rest.
SMILES,USP30 block,USP17 inh,USP10 block,USP28 block,USP8 block
COc1ccc2c(c1)c1ncn(CCC3=CCCCC3)c(=O)c1n2C,31.2*,15.6,7.0,47.4*,15.4
O=C(CSc1nnc(C2CC2)n1Cc1ccccc1)Nc1ccc(N2CCCC2=O)cc1,28.6,44.0*,1.1,16.4,17.3
CC(=O)NCc1ccc2[nH]c3c(c2c1)CCCC3,-85.2,-23.7,-2.3,-21.9,-7.5
CCc1nc(SCC(=O)c2cc3ccccc3o2)c2oc3ccccc3c2n1,-272.0,-75.0,-1.7,-66.2,-14.8
COc1cc(C(=O)Nc2ncc3c(n2)CC(c2ccc(C)cc2)CC3=O)cc(OC)c1OC (configuration not stated),-0.6,-9.6,1.9,-4.3,-9.0
O=C(NCc1ccc(F)cc1)C1CCN(c2cc(N3CCOCC3)ncn2)CC1,-23.5,0.1,0.5,-2.4,-2.5
CC1(C)c2[nH]c3ccccc3c2C[C@@H]2C(=O)N(C3CCCCC3)CC(=O)N21,13.2,12.3,7.0,11.5,31.3*
O=C1OC(C(=O)N2CCN(S(=O)(=O)c3ccc(F)cc3)CC2)Cc2ccccc21 (configuration not stated),-28.9,0.1,-4.0,0.0,-56.0
O=[N+]([O-])c1ccc(N2CCc3nc(-c4ccccn4)ncc3C2)cc1,77.3*,70.4*,6.1,8.1,-262.9
CC1CCN(C(=O)Nc2cccc(C#N)c2)Cc2nc3ccccc3n21 (configuration not stated),4.7,1.8,0.1,7.4,9.2
CCOc1ccc(C(=O)Nc2cccc(-c3nc4ccccc4o3)c2)cc1Br,i,-145.3,-0.9,-244.4,-34.1
CC(C)[C@H](NC(=O)[C@@H]1Cc2c([nH]c3ccccc23)C2c3ccccc3C(=O)N21)C(=O)NCCc1cccc(F)c1 (some centres not stated),-86.0,-37.5,-7.5,-33.4,-12.4
CN(C)Cc1ccc(C(=O)Nc2ccc(-c3nccs3)cc2)cc1,0.1,-22.2,-2.4,88.5*,-8.3
COc1cc2ccccc2oc1=O,-16.3,-20.9,-2.1,-3.5,-13.8
COc1ccc(NC(=O)Nc2ccc(CCc3nc4ccccc4[nH]3)cc2)c(OC)c1,76.3*,59.4*,11.8,28.4,24.5
COc1ccc(OC)c2c(C)cc(N3CCN(S(=O)(=O)c4ccc5c(c4)CCCN5S(C)(=O)=O)CC3)nc12,37.8*,98.4*,7.8,44.3*,21.6
CC(NC(=O)C1CCN(c2cnc3nccnc3c2)CC1)c1ccccc1 (configuration not stated),-380.8,-119.0,-6.4,-111.7,-79.7
CC(=O)CN1CC2(CCN(Cc3ccc(F)cc3)CC2)COc2ccccc2S1(=O)=O,i,-156.0,-7.3,-254.2,-209.9
Cc1ccc(CN2CCCn3c2nc2c3c(=O)[nH]c(=O)n2C)cc1,27.7,16.5,2.3,5.6,0.2
Cc1ccc(Cn2nnc3c(=O)[nH]c(C4CCN(S(=O)(=O)c5ccc(S(=O)(=O)NC6CCCCC6)cc5)CC4)nc32)cc1,13.9,-0.1,24.2,21.6,-19.8
Nc1c(-c2nc(-c3ccccc3)cs2)nnn1-c1ccccc1,/,7.6,1.4,/,2.9
Cc1ccc(NC(=O)c2nnn(-c3cccc(F)c3)c2C)cc1C,11.8,13.4,3.0,20.4,16.3
Cc1nc2ccccc2c(=O)n1Cc1ccc(-c2ccccc2)cc1,-1.9,51.4*,2.9,-10.7,2.7
COc1ccccc1N/C=C/c1onc(-c2c(F)cccc2Cl)c1C#N,i,/,-5.5,-192.1,-63.5
Cc1ccc(CNC(=O)C2CCCN(c3nc4ncccc4n4cccc34)C2)cc1 (configuration not stated),i,-159.7,-1.7,-170.7,-108.3
SMILES,USP30 block,USP17 inh,USP10 block,USP28 block,USP8 block
COc1ccc(-n2c(N(C)C)nc3cc(C(=O)NC4CC4)sc32)cc1,-5.3,4.1,2.5,41.5*,0.1
CC1(C(=O)NC2CCCC2)Cn2c(nc3ccccc32)C(=O)N1Cc1ccc(F)cc1 (configuration not stated),-8.4,-3.2,0.0,-6.9,6.1
CCc1ccc(CN2C[C@@H]3C[C@@H](c4nc(C)no4)O[C@@H]3C2)o1,-8.2,-17.3,-6.8,0.0,-182.5
CC(=O)N(O)[C@@H]1c2cc(C#N)ccc2OC(C)(C)[C@H]1O,11.4,4.1,2.0,-1.5,33.9*
COc1ccc(CNC(=O)CN2C(=O)C3CCCC3=Nc3ccccc32)cc1 (configuration not stated),33.0*,22.5,20.4,13.8,83.3*
CC(C)(C)c1ccc(C(=O)Nc2ccc([C@@H](O)[C@H]3COCC(=O)N3)cc2)cc1,-24.2,-0.5,-1.4,46.5*,2.4
CCc1ccc(NC(=O)C(C)OC(=O)/C=C/c2ccc(S(=O)(=O)Nc3cccc(S(N)(=O)=O)c3)cc2)cc1 (configuration not stated),15.4,33.1*,32.6*,27.4,17.9
CC(NC(=O)c1cn(Cc2ccccc2)nc1-c1cccnc1)C1CC1 (configuration not stated),/,-5.1,0.5,/,0.0
Cc1c(CC(=O)N2CCN(c3ccc(Cl)cc3)CC2)c(=O)oc2cc(O)c(Cl)cc12,35.3*,18.5,5.6,6.8,41.4*
COc1cc2c(cc1OC)[C@H](C)N(CC1C(=O)O[C@@]34[C@H]1CC[C@@H](C)[C@@H]3CC[C@@]1(C)O[C@@H]41)CC2 (some centres not stated),-63.9,-2.1,-8.1,-4.6,50.3*
CCn1cnc2c1CN(C(=O)c1ccc3c(c1)OCO3)CC2,-2.7,2.8,6.2,5.4,-115.4
COc1ccc2c(c1)CC(C(=O)NCc1ccccc1OC)CO2 (configuration not stated),17.6,11.1,1.3,5.1,16.3
O=c1cc(CN2CCN(Cc3ccccc3)CC2)c2cc3c(cc2o1)CCC3,-3.8,-20.2,-0.5,-22.0,-8.5
CCc1cc(C(=O)c2ccc(OC)cc2)c(NC(=O)CCC(=O)O)s1,30.6*,28.9,5.8,7.8,1.2
COc1ccc(OCc2nc(-c3ccc(N4CCCCCC4)nc3)no2)cc1,-253.5,5.0,-5.4,-16.0,43.5*
O=C(O)c1nnn(-c2cccc(F)c2)c1C1CC1,12.4,5.1,0.2,6.7,16.5
COc1ccc(NC(=O)Cn2cnc(NC(=O)c3ccccc3)n2)cc1,-0.7,45.8*,-14.2,9.5,26.3
Cc1ccc(S(=O)(=O)N[C@@H](C)C(=O)N2CCC(C(=O)N[C@@H](Cc3ccc(O)cc3)C(=O)O)CC2)cc1,0.1,0.1,0.4,-7.5,-11.5
COc1ccccc1CNC(=O)C1CCCN(c2nc3ccsc3c(=O)s2)C1 (configuration not stated),20.2,56.8*,2.6,6.5,1.1
CN(Cc1ccccc1)C(=O)c1ccc(CNS(=O)(=O)c2ccc(F)cc2)cc1,21.4,2.5,3.3,9.3,11.2
O=C(CCc1nnc2n(Cc3ccc(F)cc3)c(=O)c3ccccc3n12)N1CCN(c2ccccn2)CC1,52.8*,20.7,6.3,20.2,4.9
COC(=O)c1ccc(NC(=O)CSc2nc3ncc(Cl)cc3[nH]2)cc1,-29.3,16.8,29.8,-6.0,0.2
COc1ccc(CNC(=O)CCc2ccc3nc(NC(=O)C(C)C)sc3c2)cc1,32.9*,10.5,5.4,-0.1,-28.1
